Assay results taken from the supplement of paper PMC6089552.
Where “and” joins values, the source holds several entries; their conditions need not be identical. Equal values may be shown once. About 300 (9.4%) of roughly 3,200 compounds showed activity. The full list was thinned out, with actives kept by preference.

Tested on: A673/TR/shEF
Test: cell viability (LOESS-normalised, relative to median of negative controls) (log2 ratio); higher = more viable cells (less compound effect), active = hit call of the paper (over 3 MAD below the median)
Conditions: treatment time: 72 h
Outline: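 A673/TR/shEF Ewing sarcoma cells (1,500 per well, 384-well plates) were grown with or without doxycycline to induce EWS-FLI1 shRNA knockdown, starting 24 h before compounds. Library compounds at two or more concentrations, with DMSO controls, were added for three days. Cell viability was read by CellTiter-Glo luminescence on an Envision reader, then LOESS-corrected per plate, divided by the median of negative controls and log2-transformed. Hits were wells at least three median absolute deviations from the median of all screened wells.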

[1] = 0.103 µM, library screen: screen3, EWS-FLI1 expression: high (no doxycycline)
[2] = 0.103 µM, library screen: screen3, EWS-FLI1 expression: low (doxycycline-induced shRNA knockdown)
[3] = 0.25 µM, library screen: screen1, EWS-FLI1 expression: high (no doxycycline)
[4] = 0.25 µM, library screen: screen1, EWS-FLI1 expression: low (doxycycline-induced shRNA knockdown)
[5] = 0.308 µM, library screen: screen3, EWS-FLI1 expression: high (no doxycycline)
[6] = 0.308 µM, library screen: screen3, EWS-FLI1 expression: low (doxycycline-induced shRNA knockdown)
[7] = 0.926 µM, library screen: screen3, EWS-FLI1 expression: high (no doxycycline)
[8] = 0.926 µM, library screen: screen3, EWS-FLI1 expression: low (doxycycline-induced shRNA knockdown)
[9] = 2.5 µM, library screen: screen1, EWS-FLI1 expression: high (no doxycycline)
[10] = 2.5 µM, library screen: screen1, EWS-FLI1 expression: low (doxycycline-induced shRNA knockdown)
[11] = 2.8 µM, library screen: screen3, EWS-FLI1 expression: high (no doxycycline)
[12] = 2.8 µM, library screen: screen3, EWS-FLI1 expression: low (doxycycline-induced shRNA knockdown)
[13] = 8.3 µM, library screen: screen3, EWS-FLI1 expression: high (no doxycycline)
[14] = 8.3 µM, library screen: screen3, EWS-FLI1 expression: low (doxycycline-induced shRNA knockdown)
[15] = 25 µM, library screen: screen3, EWS-FLI1 expression: high (no doxycycline)
[16] = 25 µM, library screen: screen3, EWS-FLI1 expression: low (doxycycline-induced shRNA knockdown)
[17] = 0.25 µM, library screen: screen2, EWS-FLI1 expression: high (no doxycycline)
[18] = 0.25 µM, library screen: screen2, EWS-FLI1 expression: low (doxycycline-induced shRNA knockdown)
[19] = 2.5 µM, library screen: screen2, EWS-FLI1 expression: high (no doxycycline)
[20] = 2.5 µM, library screen: screen2, EWS-FLI1 expression: low (doxycycline-induced shRNA knockdown)
[21] = 0.025 µM, library screen: screen2, EWS-FLI1 expression: high (no doxycycline)
[22] = 0.025 µM, library screen: screen2, EWS-FLI1 expression: low (doxycycline-induced shRNA knockdown)
[23] = 25 µM, library screen: screen2, EWS-FLI1 expression: high (no doxycycline)
[24] = 25 µM, library screen: screen2, EWS-FLI1 expression: low (doxycycline-induced shRNA knockdown)

Measured: cell viability (log2)

COc1cc([C@@H]2c3cc4c(cc3[C@@H](O[C@@H]3O[C@@H]5CO[C@@H](c6cccs6)O[C@H]5[C@H](O)[C@H]3O)[C@H]3COC(=O)[C@H]23)OCO4)cc(OC)c1O
active: [3] -0.797 | [4] -0.349 | [5] -0.326 | [7] -0.931 | [8] -0.262 | [9] -1.74 | [10] -0.557 | [11] -1.32 | [12] -0.472 | [13] -2.12 | [14] -0.477 | [15] -3.07 | [16] -0.784
inactive: [1] -0.0319 | [2] -0.00588 | [6] -0.0159

COc1cc([C@@H]2c3cc4c(cc3[C@@H](O[C@@H]3O[C@@H]5CO[C@@H](C)O[C@H]5[C@H](O)[C@H]3O)[C@H]3COC(=O)[C@H]23)OCO4)cc(OC)c1O
inactive: [1] 0.16 | [2] 0.0754 | [3] 0.0215 | [4] 0.0298 | [17] 0.197 | [18] 0.0698 | [5] 0.0781 | [6] 0.0446 | [7] 0.0107 | [8] 0.0985 | [10] 0.00733 | [20] 0.00714 | [12] -0.0251
active: [9] -0.176 | [19] -0.711 | [11] -0.212 | [13] -0.857 | [14] -0.166 | [15] -1.25 | [16] -0.367

CCCC(CC)CCOC(=O)COc1cc(Cl)c(Cl)cc1Cl (centres undefined)
inactive: [3] 0.0358 | [4] 0.0314 | [9] 0.0377 | [10] 0.068

NCCCC(N)CC(=O)NCC1NC(=O)C(CO)NC(=O)C(N)CNC(=O)C(C2CCN=C(N)N2)NC(=O)/C(=C/NC(N)=O)NC1=O (centres undefined)
inactive: [3] 0.0914 | [4] 0.117 | [9] 0.124 | [10] 0.0772

CC1=C(C(=O)OCCOc2ccccc2)C(c2coc3ccccc3c2=O)C2=C(CCCC2=O)N1 (centres undefined)
inactive: [3] 0.0678 | [4] -0.0908 | [9] 0.0965 | [10] 0.143

COc1cc2nc(N3CCN(C(=O)C4=C[C@H]5C=C[C@@H]4CC5)CC3)nc(N)c2cc1OC
inactive: [17] 0.165 | [18] 0.0668 | [19] 0.132 | [20] 0.0728

NCCCCC(N)C(=O)NC(Cc1c[nH]c2ccccc12)C(=O)NC(CCCCN)C(=O)O (centres undefined)
inactive: [3] 0.0147 | [4] 0.0512 | [9] 0.141 | [10] 0.0544

COC(=O)c1c(OC)cc2c(c1C)Oc1c(Cl)c(OC(C)=O)c(Cl)c(C)c1C(=O)O2
inactive: [3] 0.0846 | [4] 0.126 | [9] 0.0897 | [10] 0.152

COC(=O)C1=C(C)N=c2sc(=Cc3cccnc3)c(=O)n2C1c1ccccc1 (centres undefined)
inactive: [3] 0.123 | [4] 0.0677 | [9] 0.0796 | [10] 0.107

O=C(/C=C/c1ccc(-c2cccc(Cl)c2)o1)c1ccco1
inactive: [3] 0.127 | [4] 0.15 | [9] 0.147 | [10] 0.194

Cn1c(=O)c2[nH]cnc2n(C)c1=O
inactive: [1] 0.139 | [2] 0.0982 | [3] 0.0899 | [4] 0.0721 | [17] 0.105 and -0.0181 | [18] 0.0369 and 0.0406 | [5] 0.11 | [6] 0.14 | [7] 0.146 | [8] 0.0819 | [9] 0.127 | [10] 0.0623 | [19] 0.259 and 0.0738 | [20] 0.0969 and 0.00951 | [11] 0.155 | [12] 0.129 | [13] 0.11 | [14] 0.0762 | [15] 0.117 | [16] 0.0984

S=c1nc[nH]c2nc[nH]c12
active: [9] -0.186 | [23] -0.312 | [15] -0.314
inactive: [21] 0.182 | [22] 0.0993 | [1] 0.0192 | [2] 0.0459 | [3] -0.0045 | [4] -0.00406 | [17] 0.161 | [18] 0.00291 | [5] 0.144 | [6] 0.158 | [7] 0.0964 | [8] 0.0595 | [10] 0.0219 | [19] -0.00564 | [20] 0.0787 | [11] 0.036 | [12] 0.0694 | [13] -0.147 | [14] 0.036 | [24] 0.0432 | [16] 0.056

Nc1nc(=S)c2[nH]cnc2[nH]1
active: [9] -0.318 | [19] -0.33 | [13] -0.323 | [23] -0.96 | [24] -0.163 | [15] -0.834
inactive: [21] 0.0835 | [22] 0.0155 | [1] 0.132 | [2] 0.0451 | [3] 0.0575 | [4] 0.137 | [17] 0.0679 | [18] 0.0691 | [5] 0.156 | [6] 0.137 | [7] 0.118 | [8] 0.102 | [10] 0.0456 | [20] -0.0263 | [11] 0.0258 | [12] 0.111 | [14] 0.0181 | [16] 0.027

O=c1nc[nH]c2nc[nH]c12
inactive: [3] 0.00725 | [4] -0.0191 | [9] 0.152 | [10] 0.0891

Cn1c(=O)[nH]c2nc[nH]c2c1=O
inactive: [3] 0.0262 | [4] 0.135 | [9] 0.103 | [10] 0.0812
